# From PubChem BioAssay (NCI)
# Several values for one entry are separate records, joined by “and”; a condition that tells them apart may be missing. Equal entries are not always repeated. The panel holds about 83,000 compounds, 20% with a hit somewhere; the sample as a whole holds those more often.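 How to read the values: 0–100, growth inhibition (40 = 60% inhibited); 0, no net growth; -100 to 0, cell death (-40 = 40% of starting cells died; -100 = all dead).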 A number with no mark means an inactive call. Activity calls are given as the source filed them. How the source made its calls: active means growth percent below 10; inactive means the rest.
# Tested on: T-47D breast
# Assay: NCI-60 one-dose screen, 48 h (100 = growth as untreated, 0 = no growth, -100 = all killed)
# Conditions: 10 µM unless noted
row,Structure (SMILES),growth
1,NC(=O)c1ccc(-c2ccc3ncnc(N4CCc5cc(F)c(Cl)cc54)c3c2)cn1,28%
2,COc1cc2cc(C(=O)N3C[C@@H](CCl)c4c3cc(OC(=O)N(CCC(=O)N3CCN(C)CC3)[C@H]3CCSSC3)c3ccccc43)[nH]c2c(OC)c1OC,8.8% (active)
3,COc1ccc2[nH]c(=O)c(CSc3ccccc3Nc3nccc(-c4ccc5c(c4)OCO5)n3)cc2c1,52%

# Tested on: BT-549 breast
# Assay: as above
# Conditions: 10 µM unless noted
row,Structure (SMILES),growth
1,N#Cc1cc(-c2ccc3ncnc(N4CCc5cc(F)c(Cl)cc54)c3c2)cnc1N,9.67% (active)
2,Cn1cc(Nc2ncnc(-c3ccc(N4CCCC4)c(C#N)c3)n2)cn1,76.1%
3,CN(C)CCCc1ccc(Nc2cnn(C)c(=O)c2Cl)cc1,115%
4,O=Cc1cncc(-c2ccc3ncnc(N4CCc5cc(F)c(Cl)cc54)c3c2)c1,-7.41% (active)
5,N#CC1=C(c2cccs2)Nc2c(c(-c3ccccc3)nn2-c2ccccc2)C12C(=O)Nc1ccccc12 (stereo unspecified),-41.8% (active)
6,O=C(CSc1nc2sc3c(c2c(=O)n1-c1ccc(Cl)cc1)CCCC3)NNC(=O)c1ccc(F)cc1,67.3%
7,COc1ccc(-c2cc(-c3cc(OC)c(OC)c(OC)c3)[nH]c(=O)c2C#N)cc1,70.5%
8,CC(=O)Nc1cccc(-n2c(COc3ccc(Br)cc3)nc3ccccc32)c1,109% and 97.2%
9,Cc1cc(Cl)ccc1NC(=O)Nc1ccc(-c2ccc3c(c2)NC(=O)/C3=C\c2ccc[nH]2)cc1,79.1%
10,Nc1cc(-c2c[nH]c3ccc(Br)cc23)nc2cc(-c3c[nH]c4ccccc34)nn12,-21.4% (active)
11,CCc1ccc(SC2c3cc(OC)ccc3Oc3nc(N)c(C#N)c(N)c32)cc1 (stereo unspecified),-67.8% (active)
12,COc1ccc(C(=O)NNC(=O)CSc2nc3sc4c(c3c(=O)n2-c2ccc(Cl)cc2)CCCC4)cc1,34.5%
13,CNc1nc2ccccc2n2c(-c3ccc(O)c(O)c3)cnc12,-22.3% (active)
14,CN(CCSSCCN1CCOCC1)C(=O)Oc1cc2c(c3ccccc13)[C@H](CCl)CN2C(=O)c1cc2cc(OCCCN3CCC3)ccc2[nH]1,-52.5% (active)
15,Cn1cc(-c2cc(N)n3nc(-c4c[nH]c5ccc(F)cc45)cc3n2)c2cccnc21,-73.6% (active)
16,O=C(Cn1c(-c2ccccc2)nc2ccccc21)N=Nc1c(O)[nH]c2ccc(Br)cc12,-53.7% (active)
17,O=C(NN1C(=O)/C(=C/C=C/c2ccc([N+](=O)[O-])o2)SC1=S)c1ccncc1,-91.7% (active)
18,CCCCCCCCCc1ccc(C(=O)Nc2cc(C)ccc2C(=O)OC)cc1,129%
19,COc1ccc(N=Nc2c(N)nn3c(-c4ccc([N+](=O)[O-])cc4)ccnc23)cc1,94%

row,Structure (SMILES),growth
1,COc1ccc2[nH]c(O)c(N=Nc3nc(-c4ccc(Cl)cc4)cs3)c2c1,25.9%
2,C[C@@H](Nc1c(C#N)cnc2ccc(-c3cnc4[nH]ncc4c3)cc12)c1ccccc1,-21.7% (active)
3,CS(=O)(=O)Nc1cccc(-n2c(COc3ccc(OC(F)(F)F)cc3)nc3ccccc32)c1,98% and 96.5%
4,Cc1cc(C(NC(=O)CCCCCNc2cccc3c2C(=O)N(C2CCC(=O)CC2=O)C3=O)c2cccc(N(C)C)c2)c(O)c2ncccc12 (stereo unspecified),-8.92% (active)
5,COc1ccc(S(=O)(=O)Nc2ccc(-c3ccc4c(c3)NC(=O)/C4=C\c3ccc[nH]3)cc2)cc1OC,13.3%
6,COc1ccc(-c2nc3ccccc3n2CC(=O)N=Nc2c(O)[nH]c3ccc(OC)cc23)cc1,20.5%
7,Cc1ccc(C(C(=O)NC2CCCCC2)N(Cc2ccccc2Cl)C(=O)c2ccc(CN3CCOCC3)o2)o1 (stereo unspecified),152%
8,COc1ccc(N=Nc2c(N)nn3c(-c4ccc(OC)c(OC)c4)ccnc23)cc1,65.6%
9,Cc1ccc(Cl)cc1NC(=O)N/C(N)=N/c1nc2ccccc2s1,-7.19% (active)
10,N#Cc1cc(-c2ccnc(Nc3ccc(N4CCN(C5COC5)CC4)cc3)n2)ccc1N1CCCC1,34.1%
11,COc1ccc(-c2nc3ccc(-c4nnc(SCC(=O)Nc5ccc(/C(C)=N\O)cc5)o4)cc3[nH]2)cc1,-62.3% (active)
12,O=C1/C(=C/c2cnc(-c3ccccc3)s2)SC(=S)N1Cc1ccc2c(c1)OCO2,69.2%
13,Cc1nn(-c2ccccc2)c2ncn(CC(=O)N/N=C/c3ccccc3O)c(=O)c12,56.5%
14,COc1ccc(C2=NN(C(=O)[C@H]3[C@@H](c4ccco4)c4sc(=O)[nH]c4S[C@@H]3C)C(c3ccc4ccccc4c3)C2)cc1 (stereo partly specified),76.2%
15,CCc1ccccc1NC(=O)N/C(N)=N/c1nc2ccccc2s1,-12% (active)
16,O=C(Nc1ccc(Cl)c(C(F)(F)F)c1)N1CCN(c2cc(-c3cn(-c4ccccc4)nc3-c3cccc(O)c3)ccn2)CC1,-39.4% (active)
17,NC(=O)c1ccc(-c2ccc3ncnc(N4CCc5cc(F)c(Cl)cc54)c3c2)cn1,61.1%
18,COc1cc2cc(C(=O)N3C[C@@H](CCl)c4c3cc(OC(=O)N(CCC(=O)N3CCN(C)CC3)[C@H]3CCSSC3)c3ccccc43)[nH]c2c(OC)c1OC,-81.1% (active)
19,COc1ccc2[nH]c(=O)c(CSc3ccccc3Nc3nccc(-c4ccc5c(c4)OCO5)n3)cc2c1,67.3%
